TDP43 rescue: rescues yeast growth from TDP-43 toxicity. 410,000 compounds, 1.8% hits. TDP-43 expressing yeast growth rescue, BacTiter-Glo, 24 h. Potency, µM (series often up to 46.1 µM), without a hit: at the highest dose growth rescue (activation), most hits filed as activators; also: % of control where 0% means no effect; nearly all actives have a fitted effect of over 50% in size
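In this qHTS, compounds that restore growth of yeast expressing TDP-43 appear as activators. Cells (OD600=0.02, galactose medium, raffinose-pregrown) are incubated with compound 24 hr at 30 deg C and growth is quantified by BacTiter-Glo.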
aSyn rescue: rescues yeast growth from alpha-synuclein toxicity; Yeast expressing alpha-synuclein, growth rescue, BacTiter-Glo, 24 h; Potency, µM (series often up to 46.1 µM), for inactives: at the highest dose growth rescue (activation), usual class: activators; 370,000 compounds, 0.14% hits; also: % of control where 0% means no effect; nearly all actives have a fitted effect of over 65% in size
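Screening used galactose-induced yeast with toxic alpha-synuclein levels, exposed to compound for 24 hr at 30 deg C. Cell growth, read with BacTiter-Glo luminescence, gave the measured signal.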
FUS suppressor: rescues growth of FUS-expressing yeast; S. cerevisiae FUS-expressing, growth rescue, OD600, 24 h; Potency, µM (doses to about 76.6 µM), usual class: activators; 390,000 compounds, 0.24% hits; AID 1347120;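 also: plate controls were DMSO vehicle for no effect and reference control for full effect; nearly all actives have a fitted effect of over 55% in size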
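Steps: raffinose overnight preculture; dilution to OD 0.005 in 2% galactose minimal medium; compound addition (concentration series); 24hr at 30C, 99% humidity; absorbance read at 600 nm.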
MmCpn inh: blocks the Methanococcus maripaludis chaperonin Mm-Cpn | purified Mm-Cpn ATPase, ADP Transcreener TR-FRET | AID 504842 | 330,000 compounds, 0.031% hits | Potency, µM (titrated, usually from 76.9 µM), inactives show at the highest dose activity, negative = inhibition, usual class: inhibitors; also: % is scaled to controls: 0 for no effect and ±100 for the full control effect; nearly all actives have a fitted effect of over 80% in size
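Inhibition of chaperonin ATP hydrolysis is measured as reduced ADP production, detected by competitive TR-FRET in which signal falls with ADP. Final enzyme 25 nM and ATP 10 uM, reacted 30 min at 37°C.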
Abeta rescue: A-beta toxicity reversal in yeast; 410,000 compounds, 0.063% hits; yeast expressing A-beta42, growth rescue, OD600, 48 h; response scale: 0% DMSO, 100% iron-clioquinol control; Potency, µM (titrated, usually from 46.1 µM), most hits filed as activators; AID 1347071; also: nearly all actives have a fitted effect of over 55% in size
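Growth rescue measured by 600 nm absorbance after 48 h yeast culture at 30 C with compound. Values normalized between DMSO and an equimolar ferric chloride plus clioquinol control.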
ClpP mod: qHTS Assay for Activators of ClpP | purified B. subtilis ClpP, FRET peptide cleavage, 20 min | Potency, µM (series often up to 57.5 µM), without a hit: at the top dose activity change, negative = active | 340,000 compounds, 1.9% hits | AID 651965, 2013; active = well fitted falling curve with a large enough effect; inconclusive = small, poorly fitted or top-dose-only effect; inactive = no such curve, though single readings can be large or run the other way; also: the source files actives as falling curves though it sought activators and does not explain the sign; nearly all actives have a fitted effect of over 65% in size
Target sequence (P80244 whole entry, looked up): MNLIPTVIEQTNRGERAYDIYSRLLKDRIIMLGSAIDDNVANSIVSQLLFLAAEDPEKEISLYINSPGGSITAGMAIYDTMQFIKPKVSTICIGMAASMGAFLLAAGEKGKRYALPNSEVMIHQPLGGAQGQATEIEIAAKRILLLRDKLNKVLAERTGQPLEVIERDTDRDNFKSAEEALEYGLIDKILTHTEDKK
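ClpP 10 microg/mL final, pH 8 Tris/KCl buffer with BSA, glycerol, Tween-20; compound pinned in; FRET-FV substrate; RT 20 min; Ex320/Em430; ΔFRET vs ADEP 5.8 microM, DMSO, no enzyme.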
The depositor's hits bear a star; [ ] = dose if it differs, or a comment. Compounds with a hit are over-represented: about 3.6% of the library has one in this group of screens. Unless noted, calls follow the shape of the dose curve; as a rule, active = well fitted curve in the direction sought with a large enough effect; inconclusive = small, poorly fitted or top-dose-only effect, or another doubt; inactive = no such curve, though single readings can be large; an effect the other way counts as inactive or inconclusive. Potency is read from the fitted curve at half-maximal effect.

CC1=NNC(=O)/C1=C\c1cn(-c2ccccc2)nc1-c1cccs1 was read as TDP43 rescue -67%, aSyn rescue -62%, FUS suppressor inconclusive, MmCpn inh -2%, Abeta rescue inactive and ClpP mod 3%.
Cc1nc(NC(C)c2ccccc2)c2c3c(sc2n1)CCC3 (stereo not drawn) was read as TDP43 rescue 14µM*, aSyn rescue -10%, FUS suppressor inactive, MmCpn inh -3%, Abeta rescue inactive and ClpP mod 4%.
`O=Cc1ccc(-c2ccc(Cl)cc2Cl)[nH]1` gave TDP43 rescue 20µM*, aSyn rescue 10%, FUS suppressor inactive, MmCpn inh -3%, Abeta rescue inactive and ClpP mod 0%.
COc1cc2nc(N3CCCCC3)nc(NC3CCN(Cc4ccccc4)CC3)c2cc1OC was read as aSyn rescue -2% and ClpP mod 4%.
Screening CC(C)Oc1ccc(CNC(=O)Cc2ccc(NC(=O)N3CCSc4ncccc43)cc2)cc1 returned TDP43 rescue 17%, FUS suppressor inactive, Abeta rescue inactive and ClpP mod -16%.
Cc1cccc(-c2nc3nc(C)cc(NCc4ccccc4Cl)n3n2)c1 was read as TDP43 rescue 7%, aSyn rescue -5%, FUS suppressor inactive, Abeta rescue inactive and ClpP mod 0%.
Screening COCCCNC(=O)CSc1nc(-c2ccccc2)[nH]c1-c1ccc(C)cc1 returned TDP43 rescue 0%, FUS suppressor inactive, Abeta rescue inactive and ClpP mod 25µM*.
Screening Cc1ccc(C2CC(c3cccs3)=NN2C(=O)CSC2=NN3CCCC(=O)N=C3S2)cc1 (stereo not drawn) returned TDP43 rescue 19%, aSyn rescue 5%, FUS suppressor inconclusive, MmCpn inh -12%, Abeta rescue inactive and ClpP mod -22%.
For Nc1c(Br)cc(/C=C/c2ccnc3ccccc23)cc1Br the results were aSyn rescue -12% and ClpP mod -3%.
`CC1CCN(c2nc(-c3ccc(C(C)(C)C)cc3)nc3ccccc23)CC1` gave TDP43 rescue 16%, FUS suppressor inactive, Abeta rescue inactive and ClpP mod inconclusive.
Screening CCOc1ncccc1C(=O)OCC(=O)Nc1ccc(-c2nc3ccc(C)cc3s2)cc1 returned TDP43 rescue -17%, aSyn rescue -1%, FUS suppressor inactive, MmCpn inh -5%, Abeta rescue inactive and ClpP mod 3.5µM*.
Screening Nc1nc(F)nc2c1ncn2[C@@H]1O[C@H](COP(=O)(O)O)[C@@H](O)[C@@H]1O returned FUS suppressor inactive.
For CCOc1ccc(NC(=O)N2CCOc3ccccc32)cc1 the results were TDP43 rescue 11µM*, FUS suppressor inactive, Abeta rescue inactive and ClpP mod 2%.
`COc1cc(OC)c(NC(=O)N2CCOCC2)cc1Cl` gave TDP43 rescue 12%, aSyn rescue -9%, FUS suppressor inactive, MmCpn inh -7%, Abeta rescue inactive and ClpP mod 28µM*.
Screening Cc1ccccc1OC(C)C(=O)Nc1ccc2c(c1)OCCO2 (stereo not drawn) returned TDP43 rescue 11µM*, aSyn rescue 6%, FUS suppressor inactive, MmCpn inh 3%, Abeta rescue inactive and ClpP mod -1%.
For c1csc(CSc2nnc3sc4ccccc4n23)c1 the results were TDP43 rescue 14µM*, aSyn rescue -1%, FUS suppressor inactive, MmCpn inh 0%, Abeta rescue inactive[9.22 µM] and ClpP mod -1%.
For Cc1ccc(N=Nc2c(C)[nH]n(C(N)=S)c2=O)cc1C the results were TDP43 rescue 0%, aSyn rescue -19%, FUS suppressor inactive, MmCpn inh 1%, Abeta rescue inactive and ClpP mod 1%.
For CC1CCC/C(=C\Nc2ccc3c(c2)OCO3)C1=O (stereo not drawn) the results were TDP43 rescue -10%, aSyn rescue -4%, FUS suppressor 16µM*, MmCpn inh -1%, Abeta rescue inactive and ClpP mod -1%.
For COc1ccccc1CNC(=O)COCc1cc(-c2cccs2)on1 the results were TDP43 rescue inconclusive, FUS suppressor inactive, Abeta rescue inactive and ClpP mod -5%.
Screening O=[N+]([O-])c1cc(S(=O)(=O)Oc2ccccc2)ccc1Cl returned TDP43 rescue 11µM*, aSyn rescue -6%, Abeta rescue inactive and ClpP mod 35µM*.
For c1ccc(-c2cc3c(-n4cccc4)ncnc3o2)cc1 the results were TDP43 rescue 0%, aSyn rescue 3%, MmCpn inh -4%, Abeta rescue inactive and ClpP mod 28µM*.
COc1ccc(C(=O)C(CN2CCOCC2)c2ccccc2)cc1 (stereo not drawn) was read as TDP43 rescue inconclusive, aSyn rescue 0%, FUS suppressor inactive, MmCpn inh 0%, Abeta rescue inactive and ClpP mod -2%.
`CCN1CCN(c2cc(C)c3cc(NC(=O)c4cc(Br)ccc4Cl)ccc3n2)CC1` gave TDP43 rescue 7%, FUS suppressor inactive, Abeta rescue inactive and ClpP mod -13%.
For Cc1ccccc1OCCn1c(=O)oc2ccccc21 the results were TDP43 rescue inconclusive, aSyn rescue 20%, FUS suppressor inactive, MmCpn inh 3%, Abeta rescue inactive and ClpP mod 1%.
`Fc1ccccc1N1CCN(c2nccn3nc(-c4ccc(Br)cc4)cc23)CC1` gave TDP43 rescue 23%, FUS suppressor inactive, Abeta rescue inactive and ClpP mod -3%.
Screening Cc1c(CC(=O)NCCc2ccc(Cl)cc2)c(=O)oc2c(C)c3occ(C(C)(C)C)c3cc12 returned TDP43 rescue 8%, FUS suppressor inactive, Abeta rescue inactive and ClpP mod inconclusive.
Screening COc1cccc(C(C)NC(=S)NCc2ccc(Cl)cc2)c1 (stereo not drawn) returned TDP43 rescue 10%, aSyn rescue -1%, FUS suppressor inactive, MmCpn inh 2%, Abeta rescue inactive and ClpP mod 1%.
Screening COc1ccc(Br)cc1CN(C)CC(=O)Nc1cccc(S(=O)(=O)N2CCCC2)c1 returned TDP43 rescue -2%, aSyn rescue -1%, FUS suppressor inactive, MmCpn inh -6% and Abeta rescue inactive.
For CCCn1nc(NC(=O)C2CCCO2)c2cc3cc(C)ccc3nc21 (stereo not drawn) the results were TDP43 rescue 35µM*, aSyn rescue -2%, FUS suppressor inactive, MmCpn inh -10%, Abeta rescue inactive and ClpP mod -6%.

Compound activity as filed in PubChem.
